# Reference: PubChem BioAssay AID651812 (National Center for Advancing Translational Sciences (NCATS), 2012)
# Among all 2,100 compounds or so, about 650 (31%) were called active. Inconclusive results (about 16%) are left out. Calls come from the whole dose curve; as a rule, active = well fitted inhibition curve with a large enough effect; inconclusive = small, poorly fitted or top-dose-only effect; inactive = flat fitted curve, though single readings scatter. The list shows a part of the results. Where a call stands in place of a potency, no number is given.
# Assay: qHTS for inhibitors of Vif-A3G interactions: Cherry picks; note: nearly all actives have a fitted effect of over 80% in size
# Conditions: HeLa A3G-eYFP + Vif (tagged APOBEC3G with the HIV-1 protein that degrades it), 24 h; Potency: eYFP fluorescence increase; series mostly up to 36.9 µM
# Source text: The recent discovery and characterization of host restriction factors, which provide a potent defense to invading retroviruses, has provided new targets for antiviral drug development. APOBEC3G (A3G) and APOBEC3F (A3F) are potent cytidine deaminases that block HIV-1 replication; HIV-1 expresses the Vif protein, which counteracts A3G and A3F by binding to them and inducing their proteasomal degradation. The Vif-A3G and Vif-A3F interactions provide two potential targets for development of small molecules which can interfere with the ability of Vif to degrade A3G or A3F. […] To identify inhibitors that can interfere with Vif mediated degradation of A3G and A3F, we have developed Hela cell lines that stably express A3G or A3F tagged with eYFP at the C-terminal end (A3G-eYFP or A3F-eYFP, respectively) and Vif. In the absence of an inhibitor, Vif induces degradation of A3G-eYFP and A3F-eYFP, and the cells are not fluorescent. In the presence of an inhibitor, it is expected that Vif will be unable to degrade A3G-eYFP and/or A3F-eYFP, resulting in an increase in yellow fluorescence. In this assay, Vif A3G was screened against the cherry picks ordered from the MLSMR. NIH Chemical Genomics Center [NCGC] NIH Molecular Libraries Probe Centers Network [MLPCN] MLPCN Grant: MH093245 Assay Submitter (PI): Vinay Pathak, National Cancer Institute
# A3G-Vif cells were harvested from T225 flask and resuspended in phenol free OPTI-MEM medium with 5% FBS. Then 5 uL of 140,000 cells/mL resuspended cells was dispensed into each well of low base Aurora COC 1,536-well plates (black walled, clear bottom) using a Multidrop Combi dispenser. After overnight culture at 37 deg C with 5% CO2, a total of 23 nL of compounds at 5 selected concentrations from the NPC or positive control (2 mM stock of MG132) in DMSO was transferred to each well of the assay plate using a pintool (Kalypsys, San Diego, CA), and the plates were further incubated at 37 deg C with 5% CO2 for 24 hours. After that, the plates were measured on Acumen Explorer (TTP Lab Tech). The fluorescence was detected by 488 nm/Ex and […].
# Potency is the fitted concentration of half-maximal effect.
row,SMILES,Potency
1,FC(F)(F)c1ccccc1NC(=S)NN=C1CCCCCC1,inactive
2,Nc1c(C(=O)N/N=C/c2cccnc2)oc2nc(-c3ccccc3)cc(-c3ccco3)c12,5.8 µM (active)
3,COc1ccc(CCNC(=O)CC2(CC3=NS(=O)(=O)c4ccccc4N3)CCCC2)cc1OC,inactive
4,Cc1noc(C)c1COc1cccc(C(=O)OCC(=O)N2CC(=O)Nc3ccccc32)c1,inactive
5,COc1ccc2nc(SCC(C)=O)c(C#N)cc2c1,3.26 µM (active)
6,Fc1cccc(F)c1/C=N/NC(=S)Nc1cccnc1,inactive
7,COC(=O)C1=C(C)NC2=C(C(=O)CC(c3cccs3)C2)C1c1ccsc1 (stereo unspecified),inactive
8,CC(=O)Nc1ccc(S(=O)(=O)Nc2nc3ccccc3nc2Nc2ccc(N)cc2)cc1,inactive
9,COc1ccc(Cn2c(=O)cc(N)n(-c3ccccc3C)c2=O)cc1,inactive
10,Cc1cccc(C(=O)NC(=S)N2CCc3ccccc3C2)c1,inactive
11,COC(=O)c1cc(C(=O)N2CCN(c3ccccc3OC)CC2)cc([N+](=O)[O-])c1,inactive
12,NC(=O)c1c(Nc2nc3c(F)cccc3s2)sc2c1CCCC2,inactive
13,N#Cc1c(C(F)(F)F)cc(-c2ccccc2)nc1SCc1nc(N)nc(N2CCOCC2)n1,8.2 µM (active)
14,O=C(C[n+]1cccc2cc(Cl)ccc21)c1ccc(I)cc1,20.6 µM (active)
15,CC1Sc2ccc(C(=O)NCc3ccccn3)cc2NC1=O (stereo unspecified),inactive
16,Cc1ccc2c(c1C)NC(=O)CC(c1ccccc1O)=N2,inactive
17,N#CC1=C2SCC(O)(c3ccccc3)N2C(=O)CC1c1ccccc1 (stereo unspecified),inactive
18,Cc1cc(C(F)(F)F)c(C#N)c(SCC(=O)Nc2nc3ccccc3s2)n1,18.4 µM (active)
19,CCc1ccc2nc(N(CCCN(C)C)C(=O)c3ccc(S(=O)(=O)N(C)C4CCCCC4)cc3)sc2c1,inactive
20,CCCN(C(=O)CSc1n[nH]c(-c2ccc(OC)cc2)n1)c1c(N)n(Cc2ccccc2)c(=O)[nH]c1=O,inactive
21,N#CC1=C(S)N(c2ccc(F)cc2)C2(CCCCC2)NC1=O,inactive
22,CCCN1C(=O)S/C(=C\c2ccc(N3CCOCC3)o2)C1=O,4.44 µM (active)

row,SMILES,Potency
1,CN1CCN(c2ccc([N+](=O)[O-])cc2C(=O)c2ccc(Br)cc2)CC1,inactive
2,N#C/C(=C\c1ccc(-c2ccc(F)cc2F)o1)c1nc2ccccc2[nH]1,20.6 µM (active)
3,C=CCn1c(SCc2c(C)noc2C)nc2cc(C(=O)O)ccc2c1=O,inactive
4,COc1ccccc1CNC(=O)c1ccc(Nc2nc3ccccc3n3nnnc23)cc1,20.6 µM (active)
5,COc1ccc(OC)c(NCc2cccn2-c2nnc(N3CCC(C)CC3)s2)c1,inactive
6,COc1ccc(C(=O)N2CCN(c3cccc(Cl)c3)CC2)cc1S(=O)(=O)NC1CC1,inactive
7,COc1ccc(NS(=O)(=O)c2cc([N+](=O)[O-])ccc2N/N=C/c2c(C)[nH]c3ccccc23)cc1,14.6 µM (active)
8,O=C1C=CC(O)(c2cc(=O)c3c(O)cc(O)cc3o2)C=C1,inactive
9,CC1(C(=O)Nc2ccc3c(c2)OCO3)Cc2c(-c3ccccc3)ccnc2O1 (stereo unspecified),inactive
10,CCS(=O)(=O)Nc1cccc(C2=NN(C(=O)c3ccco3)C(c3ccco3)C2)c1 (stereo unspecified),inactive
11,Cc1ccc(S(=O)(=O)N2CCCCC2CCNC(=O)C(=O)NCc2ccco2)cc1 (stereo unspecified),inactive
12,CCOC(=O)c1[nH]c(C)c(C(=O)Nc2ccc(C)cc2C)c1C,inactive
13,COc1cc(OC)c(/C=C/c2ccc3ccccc3[n+]2C)c(OC)c1,10.3 µM (active)
14,COc1ccc2c(c1)N(C)/C(=C/c1cccc[n+]1C)S2,14 µM (active)
15,CN(C)c1ccc(Nc2nc3ccccc3n3nnnc23)cc1,inactive
16,O=C1/C(=C/c2ccc([N+](=O)[O-])cc2)Oc2cc(O)ccc21,inactive
17,C(=C\c1ccco1)/C1=NN(c2ccccc2)C(c2ccco2)C1 (stereo unspecified),23.1 µM (active)
18,CCOc1cc(C)nc(NCc2ccccc2)n1,inactive
19,Cc1ccc(C(=O)c2cc([N+](=O)[O-])ccc2N2CCN(C)CC2)cc1,inactive
20,CCC(=O)Nc1ccccc1-c1nc2ccccc2n(C(C)C(=O)Nc2ccc(OC)cc2)c1=O (stereo unspecified),18.4 µM (active)
21,O=C(O)Cc1sc(NC2CCCCC2)nc1-c1ccc(Cl)cc1,inactive
22,COc1cc(/C=C2\COC/C(=C\c3cc(OC)c(OC)c(OC)c3)C2=O)cc(OC)c1OC,inactive

row,SMILES,Potency
1,C=CCN1C(=O)c2cccc3c(N4CCCCC4)ccc(c23)C1=O,20.6 µM (active)
2,CSc1nsc(/C=C/Nc2ccc(O)cc2C)c1C#N,20.6 µM (active)
3,CC(=O)n1c2ccccc2c2nc3ccccc3nc21,9.2 µM (active)
4,CN(C)c1ccc(/C=N/NC(=O)c2ccccc2Cl)cc1,inactive
5,CCOc1ccc(N/C=C/C(=O)c2cc(OC)c(OC)c(OC)c2)cc1,inactive
6,COc1ccc(OC)c(Nc2nc(-c3ccncc3)nc3ccccc23)c1,inactive
7,Cc1ccc(SC2=C(Sc3ccc(C)cc3)C(=O)c3ccccc3C2=O)cc1,16.4 µM (active)
8,CCC[N+](C)(C)c1ccc(/C=C/c2ccncc2)cc1,18.4 µM (active)
9,COC(=O)C1=C(Nc2ccc(C)cc2)C=C(C)C(C(=O)OC)C1c1cccc(OC)c1 (stereo unspecified),inactive
10,O=C(Cc1nc2ccccc2[nH]c1=O)c1ccc(Cl)cc1,20.6 µM (active)
11,O=C(N/N=C/c1cccc(F)c1)c1cc(-c2ccco2)nc2ccccc12,inactive
12,O=C(c1ccc(CS(=O)c2ccccc2Cl)o1)N1CCN(c2ccccc2F)CC1 (stereo unspecified),inactive
13,Cn1cc(/C=C/c2ccc3ccccc3n2)c2ccccc21,20.6 µM (active)
14,O=C(OCc1ccccc1)c1ccc(NCc2cc(O)ccc2O)cc1,inactive
15,COc1ccc(C2=NOC(C(=O)NCc3cccs3)C2)cc1OC (stereo unspecified),inactive
16,C[n+]1ccc(/C=C/c2c[nH]c3ccc(F)cc23)cc1,14.6 µM (active)
17,Cc1ccccc1N1C(=O)c2cccc3c(N(C)CCO)ccc(c23)C1=O,20.6 µM (active)
18,Cc1ccc(C)c(N2CCN(C(=O)c3cccn4c(=O)c5sccc5nc34)CC2)c1,inactive
19,CCc1ccc(N=Nc2ccc(O)c3[nH]cnc23)cc1,13 µM (active)
20,NC(=O)c1ccccc1NC(=S)NC(=O)CCc1ccccc1,inactive
21,CC(=O)/C(=C\N(C)C)Sc1ccc(Cl)cc1,inactive
22,O=C(Nc1cc(=O)[nH]c(=O)[nH]1)c1cc(Cl)ccc1Cl,inactive
